17 compounds from PubChem BioAssay (EPA / NIEHS) can be followed below.

Calls of active or inactive are those of the source. How the source made its calls: active means hit-call score of the fitted dose curve at least 0.9, where 1 is the maximum; inactive means score below 0.9.

What all share (details): mRNA level, 48 h; actives raise or lower the signal
Read-out in assay [1]: Paternally Expressed 10 (PEG10), PEG10 (gene 23089)
Kind of assay: LTEA_HepaRG_PEG10: Life Technologies and Expression Analysis (LTEA) Assay for Paternally Expressed 10 (PEG10) using HepaRG (AID 2283520).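 On AC50: PEG10 transcript by qRT-PCR normalised to ACTB GAPDH and POLR2A.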 The procedure, abridged: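 After 48 h exposure of differentiated HepaRG cells (0.5% DMSO vehicle, eight concentrations up to 100 uM, duplicates), PEG10 mRNA was measured by TaqMan qRT-PCR. Values were normalised to endogenous control genes and analysed bidirectionally against vehicle.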

Read-out in assay [2]: Nuclear factor NF-kappa-B p105 subunit (Homo sapiens) (UniProt P19838)
As to the kind of experiment: LTEA_HepaRG_NFKB1: Life Technologies and Expression Analysis (LTEA) Assay for Nuclear Factor Kappa B Subunit 1 (NFKB1) using HepaRG (AID 2283521).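 On outcome: TaqMan qRT-PCR transcript normalised to ACTB GAPDH and POLR2A housekeeping genes.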 The method, boiled down: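 Differentiated human HepaRG cells were exposed for 48 h in serum-free induction medium to eight concentrations (top 100 uM, half-log steps, 0.5% DMSO), in duplicate. NFKB1 mRNA was measured by TaqMan qRT-PCR, normalized to ACTB/GAPDH/POLR2A, and fitted bidirectionally against DMSO.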

Read-out in assay [3]: Protein phosphatase 2A (PPP2R4), PTPA (gene 5524)
Kind of assay: LTEA_HepaRG_PPP2R4: Life Technologies and Expression Analysis (LTEA) Assay for Protein phosphatase 2A (PPP2R4) using HepaRG (AID 2283522). The procedure, abridged:
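Using HepaRG cultures maintained in 0.5% DMSO, chemicals are tested 48 h at up to 100 uM in duplicate. Induction or suppression of PPP2R4 mRNA, measured by qRT-PCR, is fitted bidirectionally against the vehicle baseline.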

Read-out in assay [4]: Phosphatase and tensin (PTEN), PTEN (gene 5728)
Kind of assay: LTEA_HepaRG_PTEN: Life Technologies and Expression Analysis (LTEA) Assay for Phosphatase and tensin (PTEN) using HepaRG (AID 2283523). The method, boiled down:
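Expression of PTEN is quantified in the human liver line HepaRG following two days of dosing (top concentration 100 uM, half-log dilutions, 0.5% DMSO). Values derive from bidirectional curve fitting relative to DMSO controls.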

Read-out in assay [5]: solute carrier (SLC22A1), SLC22A1 (gene 6580)
Kind of assay: LTEA_HepaRG_SLC22A1: Life Technologies and Expression Analysis (LTEA) Assay for solute carrier (SLC22A1) using HepaRG (AID 2283524). The method, boiled down: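 Transcript induction or suppression of SLC22A1 in human HepaRG cultures is scored after 48 h chemical treatment, with DMSO (0.5%) as baseline for bidirectional fitting. Concentrations span eight half-log points topping at 100 uM.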

Read-out in assay [6]: NAD(P)H dehydrogenase [quinone] 1 (NQO1), NQO1 (gene 1728)
Kind of assay: LTEA_HepaRG_NQO1: Life Technologies and Expression Analysis (LTEA) Assay for NAD(P)H dehydrogenase [quinone] 1 (NQO1) using HepaRG (AID 2283526). The procedure, abridged: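 In this assay, gene expression is read by qRT-PCR after 48 h exposure of HepaRG cells to eight concentrations (max 100 uM, half-log) in 0.5% DMSO. Each chemical runs in duplicate, and activity is scored relative to vehicle.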

Read-out in assay [7]: Nuclear factor erythroid 2-related factor 2 (Homo sapiens) (UniProt Q16236)
As to the kind of experiment: LTEA_HepaRG_NFE2L2: Life Technologies and Expression Analysis (LTEA) Assay for Nuclear factor erythroid 2-related factor 2 (NFE2L2) Transcription Factor using HepaRG (AID 2283527).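 Further: TaqMan qRT-PCR transcript level normalised to ACTB GAPDH and POLR2A housekeeping genes.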 The method, boiled down: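 Human liver HepaRG line treated in duplicate for 48 h with an eight-point series topping at 100 uM. Gene expression of NFE2L2 by qRT-PCR, bidirectionally fitted against the vehicle control.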

Read-out in assay [8]: succinate dehydrogenase complex iron sulfur subunit B (SDHB), SDHB (gene 6390)
Kind of assay: LTEA_HepaRG_SDHB: Life Technologies and Expression Analysis (LTEA) Assay for succinate dehydrogenase complex iron sulfur subunit B (SDHB) using HepaRG (AID 2283528). The procedure, abridged: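 HepaRG, 48 h exposure, 8-pt half-log series from 100 uM in 0.5% DMSO, duplicates. Readout: SDHB mRNA by Fluidigm qRT-PCR vs housekeeping genes; bidirectional fit relative to DMSO.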

Read-out in assay [9]: Signal transducer and activator of transcription 3 (Homo sapiens) (UniProt P40763)
As to the kind of experiment: LTEA_HepaRG_STAT3: Life Technologies and Expression Analysis (LTEA) Assay for Signal transducer and activator of transcription (STAT3) using HepaRG (AID 2283529). The method, boiled down: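 In this transcriptional endpoint, HepaRG cultures receive test chemicals at up to 100 uM for 48 h, tested in duplicate. STAT3 mRNA is normalized to ACTB, GAPDH and POLR2A.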

Read-out in assay [10]: Pyruvate Dehydrogenase Kinase 4 (PDK4), PDK4 (gene 5166)
As to the kind of experiment: LTEA_HepaRG_PDK4: Life Technologies and Expression Analysis (LTEA) Assay for Pyruvate Dehydrogenase Kinase 4 (PDK4) using HepaRG (AID 2283525). The method, boiled down:
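Eight-point, half-log concentration series (max 100 uM, 0.5% DMSO) applied to differentiated HepaRG cells for 48 h in duplicate. Endpoint: PDK4 mRNA induction or repression by qRT-PCR against DMSO baseline.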

Nuclear factor NF-kappa-B p105 subunit (Homo sapiens), sequence (P19838 whole entry, looked up): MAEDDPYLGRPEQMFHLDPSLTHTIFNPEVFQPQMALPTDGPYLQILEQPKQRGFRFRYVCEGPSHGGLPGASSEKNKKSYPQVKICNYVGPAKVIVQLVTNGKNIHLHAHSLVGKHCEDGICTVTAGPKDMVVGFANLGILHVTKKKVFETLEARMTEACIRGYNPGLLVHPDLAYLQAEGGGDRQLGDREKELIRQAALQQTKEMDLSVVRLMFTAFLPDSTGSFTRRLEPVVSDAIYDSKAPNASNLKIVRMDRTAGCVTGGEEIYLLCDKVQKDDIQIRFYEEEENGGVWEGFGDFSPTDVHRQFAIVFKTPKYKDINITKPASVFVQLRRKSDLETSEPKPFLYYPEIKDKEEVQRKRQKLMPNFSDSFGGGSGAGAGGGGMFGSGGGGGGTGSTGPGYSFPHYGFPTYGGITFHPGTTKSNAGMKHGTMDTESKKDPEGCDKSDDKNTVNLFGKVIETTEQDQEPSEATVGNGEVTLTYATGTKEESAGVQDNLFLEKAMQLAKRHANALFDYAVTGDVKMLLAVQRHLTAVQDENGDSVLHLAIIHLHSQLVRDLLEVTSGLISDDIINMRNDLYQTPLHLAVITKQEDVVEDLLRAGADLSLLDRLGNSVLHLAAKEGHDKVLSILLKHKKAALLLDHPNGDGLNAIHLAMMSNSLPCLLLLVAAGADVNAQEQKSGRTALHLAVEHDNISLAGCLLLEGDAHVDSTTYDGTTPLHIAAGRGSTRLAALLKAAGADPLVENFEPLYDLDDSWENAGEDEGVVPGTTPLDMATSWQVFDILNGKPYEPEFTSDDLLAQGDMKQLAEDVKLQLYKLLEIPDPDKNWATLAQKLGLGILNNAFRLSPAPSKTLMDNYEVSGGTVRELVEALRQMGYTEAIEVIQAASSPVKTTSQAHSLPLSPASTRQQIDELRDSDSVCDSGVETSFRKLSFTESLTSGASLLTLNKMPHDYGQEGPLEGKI
Nuclear factor erythroid 2-related factor 2 (Homo sapiens), sequence (Q16236 whole entry, looked up): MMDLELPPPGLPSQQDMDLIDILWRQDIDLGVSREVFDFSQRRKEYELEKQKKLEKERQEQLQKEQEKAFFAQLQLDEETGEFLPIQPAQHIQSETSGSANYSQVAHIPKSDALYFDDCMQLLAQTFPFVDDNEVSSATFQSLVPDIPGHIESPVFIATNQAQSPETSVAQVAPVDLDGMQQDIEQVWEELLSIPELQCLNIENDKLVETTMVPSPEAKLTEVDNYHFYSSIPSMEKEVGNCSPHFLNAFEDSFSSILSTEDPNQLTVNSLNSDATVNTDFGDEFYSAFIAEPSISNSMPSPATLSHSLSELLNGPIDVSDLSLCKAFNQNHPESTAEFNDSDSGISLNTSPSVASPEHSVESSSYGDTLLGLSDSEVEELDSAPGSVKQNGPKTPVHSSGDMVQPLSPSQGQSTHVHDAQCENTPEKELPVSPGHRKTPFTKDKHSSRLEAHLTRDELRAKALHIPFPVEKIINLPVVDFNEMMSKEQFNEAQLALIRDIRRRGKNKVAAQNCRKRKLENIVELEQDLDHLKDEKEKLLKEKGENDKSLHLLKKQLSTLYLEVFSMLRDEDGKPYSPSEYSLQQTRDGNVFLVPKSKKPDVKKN
Signal transducer and activator of transcription 3 (Homo sapiens), sequence (P40763 whole entry, looked up): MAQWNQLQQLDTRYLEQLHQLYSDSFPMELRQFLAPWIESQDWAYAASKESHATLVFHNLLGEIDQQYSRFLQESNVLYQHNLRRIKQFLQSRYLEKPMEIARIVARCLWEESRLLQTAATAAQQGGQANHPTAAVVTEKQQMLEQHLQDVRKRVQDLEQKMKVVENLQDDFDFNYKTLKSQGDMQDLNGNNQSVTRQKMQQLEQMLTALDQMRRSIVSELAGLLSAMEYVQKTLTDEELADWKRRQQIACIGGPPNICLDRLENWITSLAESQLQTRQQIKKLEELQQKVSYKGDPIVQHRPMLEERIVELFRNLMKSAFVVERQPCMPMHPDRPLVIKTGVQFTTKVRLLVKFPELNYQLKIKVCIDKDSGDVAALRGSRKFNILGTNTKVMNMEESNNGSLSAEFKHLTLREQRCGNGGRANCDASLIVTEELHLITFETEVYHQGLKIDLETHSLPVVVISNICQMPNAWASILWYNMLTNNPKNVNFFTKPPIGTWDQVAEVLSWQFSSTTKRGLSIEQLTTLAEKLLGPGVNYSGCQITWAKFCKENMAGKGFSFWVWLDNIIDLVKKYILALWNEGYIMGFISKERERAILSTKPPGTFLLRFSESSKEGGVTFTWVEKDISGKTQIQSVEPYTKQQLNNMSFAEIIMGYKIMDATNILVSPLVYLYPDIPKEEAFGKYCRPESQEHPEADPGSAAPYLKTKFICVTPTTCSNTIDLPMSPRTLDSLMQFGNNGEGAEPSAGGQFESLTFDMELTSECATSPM

As for `N[C@@H](Cc1c[nH]c2ccccc12)C(=O)O`, the result in assay [1], in assay [2], in assay [3], in assay [4], in [5] and in [6] was inactive. The compound was called inactive in assay [7], in [8] and in [9].
In general, AC50 refers to the concentration giving half of the maximal activity seen. As to `Cc1cc(SC2=C(O)C[C@@](CCc3ccc(N)cc3)(C(C)C)OC2=O)c(C(C)(C)C)cc1CO`, the compound was called inactive in [1], in [2], in [3], in [4], in [6] and in assay [7]. Also, the compound was classed as inactive in assay [8] and in assay [9]. In assay [5], the AC50 is 7.05 µM (active).
`O=NO`: the outcome in assay [1], in [2], in [3], in assay [4], in [5] and in assay [6] was inactive. The outcome in [7], in [8] and in assay [9] was inactive.
For `CSc1ccc(Oc2ccc(S(N)(=O)=O)cc2CN(C)C)cc1C`, in [1], the AC50 was 72.7 µM (active). For the same compound, the outcome in assay [2], in [3], in assay [4], in [5], in assay [6] and in [7] was inactive. The call in assay [8] and in [9] was inactive.
As to `CCCCC(CC)CO` (configuration not stated), the outcome in assay [1], in [2], in assay [3], in assay [4], in assay [5] and in assay [7] was inactive. Besides, the compound was classed as inactive in assay [8] and in assay [9].
On to `C/C=C/c1ccc(OC)cc1`, for which the outcome in assay [1], in [2], in [3], in assay [4], in assay [5] and in assay [6] was inactive. For the same compound, the call in assay [7], in [8] and in assay [9] was inactive.
Regarding `Cc1c(C)c2c(c(C)c1O)CCC(C)(COc1ccc(CC3SC(=O)NC3=O)cc1)O2` (configuration not stated), the AC50 in assay [1] is 91.5 µM (active); in assay [2], 77 µM (active). Moreover, the result in [3], in [4], in [6], in [7], in assay [8] and in assay [9] was inactive.
As to `NCCOCCOCCN`, the call in assay [1], in assay [2], in assay [3], in [4], in assay [5] and in assay [6] was inactive. The outcome in assay [7], in assay [8] and in [9] was inactive.
Turning to `CCCCC(CC)COC(=O)CCCCCCCC(=O)OCC(CC)CCCC` (configuration not stated), the compound was called inactive in assay [1], in assay [2], in assay [3], in [4], in assay [6] and in assay [7]. The compound was classed as inactive in [8] and in [9].
For `CCCCC(CC)COP(=O)(OCC(CC)CCCC)OCC(CC)CCCC` (configuration not stated), the outcome in assay [1], in [2], in [3], in assay [4], in assay [5] and in [10] was inactive. Also, the call in assay [6], in assay [7] and in assay [9] was inactive.
Regarding `O=C(O)c1[nH]n(-c2ccc(S(=O)(=O)O)cc2)c(=O)c1N=Nc1ccc(S(=O)(=O)O)cc1`, the outcome in assay [1], in assay [2], in assay [3], in assay [4], in [5] and in assay [6] was inactive. Further, the compound was called inactive in assay [7], in [8] and in assay [9].
On to `CCCCOC(=O)CCCCC(=O)OCCCC`, for which the call in assay [1], in assay [2], in assay [3], in assay [4], in [6] and in [7] was inactive. Moreover, the compound was called inactive in assay [8] and in assay [9]. The AC50 in [5] is 0.243 µM (active).
As for `Cc1cc(Cc2ccc(N)c(C)c2)ccc1N`, the outcome in assay [1], in assay [2], in assay [3], in [4], in assay [5] and in [6] was inactive. In addition, the result in assay [7], in [8] and in assay [9] was inactive.
Consider `CC(=O)S[C@H](C(=O)N[C@H]1Cc2ccccc2[C@H]2CCC[C@@H](C(=O)O)N2C1=O)C(C)C`, for which the result in [1], in assay [2], in assay [3], in assay [4], in [5] and in assay [6] was inactive. For the same compound, the compound was called inactive in [7], in assay [8] and in [9].
For `CO[C@@H]1COCC[C@@H]1N[C@@H]1CC[C@@](C(=O)N2CCc3ncc(C(F)(F)F)cc3C2)(C(C)C)C1`, the result in assay [1], in assay [2], in assay [3], in [4], in assay [5] and in [6] was inactive. Also, the result in assay [7], in assay [8] and in assay [9] was inactive.
For `COC(=O)CCCC(=O)OC`, the compound was classed as inactive in assay [1], in assay [2], in assay [3], in assay [4], in assay [10] and in assay [6]. Besides, the compound was classed as inactive in [7], in assay [8] and in [9].
Take `COc1ccc(OC(F)(F)F)cc1CN[C@H]1CCCN[C@H]1c1ccccc1`: the compound was classed as inactive in [2].
